In all, about 340,000 compounds went through this assay and about 12,000 (3.5%) were called active. Entries that show only a call come without a potency. Inconclusive results (about 18%) are left out. Calls follow the shape of the dose curve; as a rule, active = well fitted inhibition curve with a large enough effect; inconclusive = small, poorly fitted or top-dose-only effect, or another doubt; inactive = no such curve, though single readings can be large or run the other way. Only a selection was taken, and actives are over-represented in it overall.
Assay: qHTS Assay for Inhibitors of Hepatitis C Virus (HCV)
Settings: Huh7.5.1 HCVcc-Cre infection, luciferase reporter, 44 h; series mostly up to 41.8 µM
How it was run: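 Infectious HCV cell culture screen: compound-treated cells (1,000/well, pre-plated 4 h) are infected with HCVcc-Cre at roughly 0.5 moi and grown 44 h. Infection is quantified by luciferase signal after 15 min substrate incubation at room temperature.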
Potency is read from the fitted curve at half-maximal effect.

Structure (SMILES)	Potency	activity change, negative = inhibition
COc1ccc(CCN2C(=O)C(C)=C(C)C2=O)cc1OC	inactive	–
CCCNS(=O)(=O)c1ccc(CCC(=O)N2CCCC2)cc1	inactive	–
CN(C)S(=O)(=O)c1ccc(Oc2ccc(S(=O)(=O)N(C)C)cc2)cc1	11.2 µM (active)	–
CCCCCCC(=O)Nc1nc(C)c(-c2csc(Nc3cc(Cl)ccc3OC)n2)s1	inactive	–
O=C(N/N=C/c1c[nH]c2ccccc12)c1ccccc1O	inactive	–
COc1ccccc1-n1nnnc1SCC(=O)NC(=O)Cc1ccccc1	inactive	–
CCc1nn(CCCN2CCN(c3cccc(Cl)c3)CC2)c(=O)n1CCOc1ccccc1	10 µM (active)	–
COc1ccc(Cl)cc1NC(=O)COc1ccc2c(c1)OCO2	inactive	–
CCNC(=O)CSc1nc(-c2ccccc2)cs1	inactive	–
CC(C)(C)OC(=O)C1=C(CO)CS[C@@H]2[C@H](NC(=O)Cc3ccccc3)C(=O)N12	inactive	–
O=C(COC(=O)c1cccnc1Cl)NC12CC3CC(CC(C3)C1)C2	inactive	–
Cn1c(C(=O)NCCN2CCc3ccccc3C2)cc2c(=O)[nH]c3ccccc3c21	inactive	–
O=C(CNC(=O)c1cc(S(=O)(=O)N2CCOCC2)ccc1N1CCCC1)Nc1ccc(F)c(F)c1	inactive	–
CCCOc1ccc(C2c3c(oc4cc(C)c(C)cc4c3=O)C(=O)N2CCCN2CCOCC2)cc1 (stereo not given)	inactive	–
Oc1ccc(CN2CCN(c3ncccn3)CC2)cc1	inactive	–
CCC(C)N(C(=O)CSc1ncnc2c1cnn2-c1ccccc1)C1CCS(=O)(=O)C1 (stereo not given)	14.1 µM (active)	–
CCOC(=O)C1(Cc2cccc(OC)c2)CCN(C(C)COC)CC1 (stereo not given)	inactive	–
CC(=O)Nc1ccc(S(=O)(=O)N2CCN(S(=O)(=O)c3cccs3)CC2)cc1	inactive	–
Cc1ccc2nc(Nc3ccccc3O)nc(-c3ccccc3)c2c1	inactive	–
Cc1nc(Nc2ccccc2C)c2cnn(C)c2n1	inactive	–
Nc1nnc(SCC(=O)NCC(=O)Nc2ccc(F)c(F)c2F)s1	inactive	–
CCOc1ccccc1NC(=S)C(=C([O-])c1ccc2c(c1)OCCO2)[n+]1ccc(CC)cc1	inactive	–

Structure (SMILES)	Potency	activity change, negative = inhibition
O=c1[nH]c2c(c(=O)n1-c1ccccc1)CCO2	inactive	–
CCOC(=O)[C@@H]1[C@H]2COc3ccc(Br)cc3[C@H]2N2C(=O)N(c3ccc(C)cc3)C(=O)[C@@]12C	inactive	–
CC(C)(CCl)C(=O)Nc1ccc(Sc2ccc(F)cc2)cc1	inactive	–
COc1cccc(/C=N\NC(=O)C2=NNC(=O)C2C)c1O (stereo not given)	inactive	–
CCC(CO)Oc1cc(NC(=O)c2cccc(F)c2)c2ncn(C(C)C)c2c1 (stereo not given)	0.562 µM (active)	–
O=C(COC(=O)c1cccs1)Nc1ccccc1Cl	inactive	–
COc1cccc(COC(=O)C2CCN(S(=O)(=O)c3cccs3)CC2)c1OC	inactive	–
CC(=O)C(CC(=O)N1CCCC1)C(=O)Nc1ccc(Cl)cc1 (stereo not given)	inactive	–
CN(C)CCCNC(=O)c1ccc2[nH]c3ccccc3c2c1	inactive	–
Cn1c(=O)[nH]c(=O)c2c1nc(N1CCN(C(c3ccccc3)c3ccccc3)CC1)n2CCO	10 µM (active)	–
N#CC1(NC(=O)COC(=O)Cc2n[nH]c(=O)c3ccccc23)CCCCC1	inactive	–
Cc1cc(C(=O)Nc2ccc(C)c(S(=O)(=O)N3CCOCC3)c2)c2ccccc2n1	11.2 µM (active)	–
NN=C(NN=Cc1ccccc1)c1ccccc1	inactive	–
O=C(Nc1ncccc1O)c1ccc(C(=O)c2ccccc2)cc1	inactive	–
CCCN=C1N(C)C[C@@H]2[C@@H]3C(=O)N(Cc4ccccc4)C(=O)[C@@H]3[C@](C)(C(=O)OC)N12	–	12% [at 8.37 µM] (inactive)
Cc1cccc2nc(CSc3nc4[nH]ncc4c(=O)n3-c3cccc(Cl)c3)cc(=O)n12	–	-0.622% [at 0.335 µM] (inactive)
CC(Oc1ccc2c(-c3ccccc3)cc(=O)oc2c1)C(=O)NC(Cc1c[nH]c2ccccc12)C(=O)O (stereo not given)	inactive	–
CCCOc1ccc(Cc2c(Cl)nc(SC)nc2NC)cc1	2.82 µM (active)	–
CC1(C)Cc2ccccc2/C(=C/C(=O)c2ccccc2)N1	14.1 µM (active)	–
CSc1nc(-c2ccccc2)nc(C(Cl)Cl)n1	3.98 µM (active)	–
CCOc1cc(-c2cc(-c3ccc(OC)cc3)nc(N)c2C#N)ccc1O	inactive	–
CN(C)CCOC1c2ccccc2-c2ccccc21	inactive	–

Structure (SMILES)	Potency	activity change, negative = inhibition
O=C(Nc1ccc(CSc2ccccc2)cc1)c1ccc(CN2CCOCC2)cc1	3.16 µM (active)	–
COc1ccccc1NC(=O)CSc1nnc(Cc2cccn2C)n1-c1ccc(F)cc1	inactive	–
Cc1ccc(CNC(=O)COC(=O)C2CCC2)cc1	inactive	–
COc1ccc(C(=O)Nc2ccc(CN3CCOCC3)cc2)cc1	inactive	–
COc1ccc(CC(=O)Nc2ccc3c(c2)CCC3)cc1S(=O)(=O)N1CCOCC1	inactive	–
COc1ccccc1/C=C/C(=O)NC(=S)N1CCOCC1	inactive	–
C#CCOCCOCCOCCNc1nc(N2CCOCC2)nc(N2CCN(C(=O)[C@H](Cc3ccc(O)cc3)n3cc(CCO)nn3)CC2)n1	inactive	–
COCCN(C(=S)Nc1ccccc1OC)C1CCN(C(C)C)CC1	inactive	–
N#Cc1ccccc1S(=O)(=O)N1CCN(Cc2c(O)ccc3ccccc23)CC1	inactive	–
O=C1OC(/C=C/c2ccccc2)=NC/1=C/c1ccco1	inactive	–
O=C1CCCC2=C1C(c1ccccc1)n1c(s/c(=C/c3cccc(F)c3)c1=O)=N2 (stereo not given)	inactive	–
O=C(O)C(CCc1ccccn1)c1ccccc1 (stereo not given)	inactive	–
COc1ccc(/C=N/Nc2ncnc3sc4c(c23)CCCC4)cc1O	11.2 µM (active)	–
O=C(O)c1ccc([N+](=O)[O-])cc1Sc1ccsc1	inactive	–
Cc1c(C(=O)OCC(=O)N(CCC#N)c2ccccc2)oc2c1ccc1ccccc12	8.91 µM (active)	–
CC[C@]12c3[nH]c4ccc(Cl)cc4c3CCN1C(=O)[C@@H](CC(=O)NCCCOC)C[C@@H]2C(=O)N1CCN(C(=O)c2ccco2)CC1	inactive	–
CCCCN(C(=O)C(CCSC)N1C(=O)c2ccccc2C1=O)c1c(N)n(CCC)c(=O)[nH]c1=O (stereo not given)	inactive	–
O=C(N=C1SC2CS(=O)(=O)CC2N1c1ccccc1)c1ccccc1 (stereo not given)	inactive	–
CCc1c(Nc2ccccc2C)nc(N)[nH]c1=O	inactive	–
O=C(Nc1nc(-c2ccc3c(c2)OCO3)cs1)c1ccncc1	12.6 µM (active)	–
COc1ccc2ccccc2c1/C=N/NC(=O)c1cc(C)[nH]n1	inactive	–

From PubChem BioAssay AID651820 (National Center for Advancing Translational Sciences (NCATS), 2012)
